Molecules are shown by their SMILES. Results filed as inconclusive are left out. A call without a number means that no potency is given here. Active and inactive are the calls of the source. Calls come from the whole dose curve; as a rule, active = well fitted cell-killing curve with a large enough effect in the repeat runs; inconclusive = weak or mixed curves, or effect the other way; inactive = no such curve, though single readings can be large or run the other way.

The nature of this test: qHTS assay to identify small molecule agonists of the estrogen receptor alpha (ER-alpha) signaling pathway in the presence of an antagonist - cell viability counter screen (AID 1259386).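 Note: cells exposed to compounds for 22 h at 37 °C before the viability read; nearly all actives have a fitted effect of over 30% in size.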 Particulars: VM7Luc4E2 viability, CellTiter-Fluor fluorescence, 22 h; series mostly up to 92.4 µM. An excerpt:
National Center for Advancing Translational Sciences [NCATS]
NIH Chemical Genomics Center [NCGC]
U.S. Environmental Protection Agency [EPA]
National Institutes of Environmental Health Sciences [NIEHS]
National Toxicology Program [NTP]
U.S. Food and Drug Administration [FDA]
Estrogen receptor (ER), a member of nuclear hormone receptor plays an important role in development, metabolic homeostasis and reproduction. Two subtypes of ER, ER-alpha and ER-beta, have similar expression patterns with some uniqueness in both types. Endocrine disrupting chemicals (EDCs) and their interactions with steroid hormone receptors like ER causes disruption of normal endocrine function. Therefore, it is important to understand the effect of environmental chemicals in ER signaling pathway. For identifying ER agonists, VM7Luc4E2 cell line has been used in the current assay.
VM7Luc4E2 cell line (provided by Denison MS, University of California) endogenously expresses full-length ER-alpha and is stably transfected with a plasmid containing four estrogen responsive elements (ERE) upstream of a luciferase reporter gene. This current screening for measuring luciferase reporter gene activity using VM7Luc4E2 cells against Tox21 10K library collection is a confirmation study on agonist mode screening in presence of ER-antagonist (ICI-182,780) at 10.0nM final concentration. The cytotoxicity of the compounds was tested in parallel by measuring the cell viability using CellTiter-Fluor assay system (Promega, Madison, WI) in the same wells.
Tox21 Assay Protocol Summary:
VM7Luc4E2 cells were cultured in phenol red free assay medium containing 10% charcoal stripped FBS for 5 days prior to the assay. The cells were dispensed at 4,000 cells in 4uL of assay medium per well into white wall/solid-bottom 1536-well plates (Corning Life Sciences, Corning, NY) using a Multidrop Combi (Thermo Fisher Scientific Inc., Waltham, MA) dispenser. After the assay plates were incubated at 37C and 5% CO2 for 24hr, 1uL of 10.0nM (final concentration) ICI-182,780 or assay buffer was added using two separate tips of Flying Reagent Dispenser (FRD, Aurora Discovery, San Diego, CA). Then 23nL of compounds dissolved in DMSO at 15 concentrations and positive controls or DMSO only was transferred to the assay plates by a Pintool station (Wako, San Diego, CA). The assay plates were incubated at 37C and 5% CO2 for 22hr. After 21hr incubation at 37C, 1uL/well CellTiter-Fluor reagent (Promega Corporation, Madison, WI) was added to each well using FRD and after 1hr incubation at 37C and 5% CO2, the fluorescence signal was measured on ViewLux plate reader (PerkinElmer, Shelton, CT).
On the technique in general: In qHTS, concentration-response curves come from the screen itself.
For the compound `CN1C(=O)CC[C@H]1c1cccnc1`, the Potency entry is “inactive”. In the case of `CC(=O)CC(C)(C)O` it was “inactive”. Take `CCCCCCCCCCCCCCCC(=O)OC(C)C`: the Potency entry was “inactive”. Take `CC(=O)Oc1ccc(C)cc1`: the Potency result was “inactive”. Take `O=C(O)c1cc2ccccc2cc1O`: the Potency result is “inactive”. As for `COc1ccc(C)cc1N`, the Potency entry was “inactive”. As to `O=c1[nH]cnc2[nH]ncc12`, the Potency result is “inactive”.

Regarding `C[Si]1(C)O[Si](C)(C)O[Si](C)(C)O[Si](C)(C)O1`, the Potency entry was “inactive”.

Take `CNC(=O)Oc1ccc2c(c1)[C@]1(C)CCN(C)[C@@H]1N2C`: the Potency entry was “inactive”. The entry for `Cc1ccc(C(C)C)c(O)c1` is “inactive”; for `CCOCC(=O)O` it is “inactive”. In the case of `Cc1ccc2ncccc2c1` it was “inactive”; in that of `CCNC(=S)NCC`, “inactive”; in that of `CC(CCl)OP(=O)(OC(C)CCl)OC(C)CCl` (stereo not given), “inactive”.

As for `COC(=O)c1cccnc1`, the Potency entry was “inactive”. In the case of `CC(=O)OCc1ccco1` it was “inactive”. With `O=C(O)Cn1c(=O)n(Cc2ccc(Br)cc2F)c(=O)c2ccc(Cl)cc21`, the Potency result was “inactive”. `CC1(C)NC(=O)NC1=O`: the Potency entry is “inactive”. Consider `CCOC(=O)c1ccc(N)cc1`, for which the Potency entry was “inactive”. As for `c1ccc(Oc2ccccc2)cc1`, the Potency result is “inactive”. As to `CCOC(=O)n1ccn(C)c1=S`, the Potency entry is “inactive”.

On to `CCNc1cccc(C)c1`, for which the Potency result is “inactive”.

`CSc1ccc(Cl)cc1`: the Potency entry is “inactive”. Take `CCCCC(C=O)CC` (stereo not given): the Potency result was “inactive”. Turning to `O=[N+]([O-])c1ccc2nc[nH]c2c1`, the Potency entry is “inactive”.

Regarding `CCOCCOCCOCCO`, the Potency result was “inactive”. With `CCCCCCCCCCCC(=O)OC`, the Potency result was “inactive”. In the case of `C=C(C)[C@H]1CC=C(C)C(=O)C1` it was “inactive”; in that of `c1ccc2c(c1)Cc1ccccc1-2`, “inactive”. The entry for `C=C(C)CNCC` is “inactive”; for `COc1ccccc1OCC(O)CO` (stereo not given) it is “inactive”. `CN(C)c1ccc(O)c2c1C[C@H]1C[C@H]3[C@H](N(C)C)C(=O)C(C(N)=O)=C(O)[C@@]3(O)C(=O)C1=C2O`: the Potency result was “inactive”. Regarding `CCCCCCCCCCCCCCCCO`, the Potency result was “inactive”. Turning to `OCc1ccccc1`, the Potency result is “inactive”. On to `CC(=O)c1ccc(O)cc1`, for which the Potency entry was “inactive”. For `CNC(=S)N(C)C`, the Potency result was “inactive”.

Turning to `CCCCCCC=O`, the Potency entry is “inactive”. As to `COC(=O)CCCC(=O)OC`, the Potency entry was “inactive”.

With `O=C1CCCC1`, the Potency entry is “inactive”. As for `CC(CCO)CC(C)(C)C` (stereo not given), the Potency result is “inactive”.

Source of the values: PubChem BioAssay (Tox21).
